For two molecules, residual activity results are on record in ChEMBL document CHEMBL2218924, “A broad activity screen in support of a chemogenomic map for kinase signalling research and drug discovery” (Biochem J, 2013).

For assay [1], the target named is T1, Serine/threonine-protein kinase 17A (Homo sapiens) (UniProt Q9UEE5).
T1 sequence (whole entry): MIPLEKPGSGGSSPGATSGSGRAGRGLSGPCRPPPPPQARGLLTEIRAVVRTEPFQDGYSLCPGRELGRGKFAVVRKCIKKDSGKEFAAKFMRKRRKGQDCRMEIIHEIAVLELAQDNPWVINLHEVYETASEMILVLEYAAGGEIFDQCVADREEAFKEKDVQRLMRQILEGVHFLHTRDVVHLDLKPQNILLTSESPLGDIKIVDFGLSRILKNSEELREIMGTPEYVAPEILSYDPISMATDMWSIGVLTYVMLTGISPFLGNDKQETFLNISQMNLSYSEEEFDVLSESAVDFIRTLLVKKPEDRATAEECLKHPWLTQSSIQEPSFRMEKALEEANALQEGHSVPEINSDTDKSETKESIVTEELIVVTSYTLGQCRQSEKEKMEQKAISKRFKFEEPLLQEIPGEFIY
Particulars: at 10 µM.

The target in assay [2] is T2, Dual specificity tyrosine-phosphorylation-regulated kinase 2 (Homo sapiens) (UniProt Q92630).
T2 sequence (whole entry): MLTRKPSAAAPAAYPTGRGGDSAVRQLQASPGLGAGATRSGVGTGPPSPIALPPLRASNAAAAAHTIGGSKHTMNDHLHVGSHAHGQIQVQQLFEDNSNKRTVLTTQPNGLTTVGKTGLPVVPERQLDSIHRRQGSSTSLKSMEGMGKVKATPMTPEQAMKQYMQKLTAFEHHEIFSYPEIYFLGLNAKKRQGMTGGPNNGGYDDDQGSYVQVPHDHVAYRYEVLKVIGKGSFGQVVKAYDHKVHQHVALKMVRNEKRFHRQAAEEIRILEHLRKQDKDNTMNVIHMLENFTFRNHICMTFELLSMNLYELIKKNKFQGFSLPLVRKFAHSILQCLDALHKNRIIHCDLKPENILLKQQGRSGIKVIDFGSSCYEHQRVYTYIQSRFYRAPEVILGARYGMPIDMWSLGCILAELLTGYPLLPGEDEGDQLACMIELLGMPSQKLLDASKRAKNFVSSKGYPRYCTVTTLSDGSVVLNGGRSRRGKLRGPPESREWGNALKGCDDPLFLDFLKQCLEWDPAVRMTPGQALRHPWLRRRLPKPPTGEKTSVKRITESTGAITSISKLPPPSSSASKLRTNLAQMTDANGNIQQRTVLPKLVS
Particulars: at 1 µM.

Assay [3] concerns the target T2, Dual specificity tyrosine-phosphorylation-regulated kinase 2 (Homo sapiens). Particulars: at 10 µM.
For assay [4], the target named is T3, Ephrin type-A receptor 1 (Homo sapiens) (UniProt P21709).
T3 sequence (whole entry): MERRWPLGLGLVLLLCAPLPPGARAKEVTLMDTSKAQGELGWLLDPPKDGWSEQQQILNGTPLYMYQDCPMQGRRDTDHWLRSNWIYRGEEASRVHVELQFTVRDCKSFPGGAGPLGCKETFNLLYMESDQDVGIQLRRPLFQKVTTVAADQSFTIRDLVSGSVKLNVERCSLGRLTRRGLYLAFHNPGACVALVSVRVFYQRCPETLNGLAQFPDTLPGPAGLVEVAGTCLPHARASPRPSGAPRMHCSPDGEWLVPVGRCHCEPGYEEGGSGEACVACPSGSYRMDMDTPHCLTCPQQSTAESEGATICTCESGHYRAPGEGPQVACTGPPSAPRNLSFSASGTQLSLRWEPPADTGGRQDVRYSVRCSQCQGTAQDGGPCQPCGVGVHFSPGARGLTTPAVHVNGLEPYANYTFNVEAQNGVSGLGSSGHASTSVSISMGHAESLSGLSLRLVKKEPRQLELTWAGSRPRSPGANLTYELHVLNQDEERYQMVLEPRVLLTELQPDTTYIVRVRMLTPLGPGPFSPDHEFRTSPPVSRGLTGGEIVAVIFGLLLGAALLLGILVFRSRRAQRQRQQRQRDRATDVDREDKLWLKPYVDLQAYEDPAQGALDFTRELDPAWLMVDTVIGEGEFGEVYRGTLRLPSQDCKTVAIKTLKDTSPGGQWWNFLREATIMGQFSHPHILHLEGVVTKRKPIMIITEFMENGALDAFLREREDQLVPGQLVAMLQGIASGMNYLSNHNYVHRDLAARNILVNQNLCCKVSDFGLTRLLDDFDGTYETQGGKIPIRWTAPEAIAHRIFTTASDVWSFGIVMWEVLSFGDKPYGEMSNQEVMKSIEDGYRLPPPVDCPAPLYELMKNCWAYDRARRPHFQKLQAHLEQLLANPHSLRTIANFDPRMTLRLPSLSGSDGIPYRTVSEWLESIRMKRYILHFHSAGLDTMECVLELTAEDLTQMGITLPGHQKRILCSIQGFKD
The conditions noted are these: at 1 µM.

Assay [5] has as its target T3, Ephrin type-A receptor 1 (Homo sapiens). The conditions noted are these: at 10 µM.
Assay [6] deals with Ephrin type-A receptor 2 (Homo sapiens) (UniProt P29317). The conditions noted are these: at 1 µM.
Sequence of Ephrin type-A receptor 2 (Homo sapiens) (P29317 whole entry): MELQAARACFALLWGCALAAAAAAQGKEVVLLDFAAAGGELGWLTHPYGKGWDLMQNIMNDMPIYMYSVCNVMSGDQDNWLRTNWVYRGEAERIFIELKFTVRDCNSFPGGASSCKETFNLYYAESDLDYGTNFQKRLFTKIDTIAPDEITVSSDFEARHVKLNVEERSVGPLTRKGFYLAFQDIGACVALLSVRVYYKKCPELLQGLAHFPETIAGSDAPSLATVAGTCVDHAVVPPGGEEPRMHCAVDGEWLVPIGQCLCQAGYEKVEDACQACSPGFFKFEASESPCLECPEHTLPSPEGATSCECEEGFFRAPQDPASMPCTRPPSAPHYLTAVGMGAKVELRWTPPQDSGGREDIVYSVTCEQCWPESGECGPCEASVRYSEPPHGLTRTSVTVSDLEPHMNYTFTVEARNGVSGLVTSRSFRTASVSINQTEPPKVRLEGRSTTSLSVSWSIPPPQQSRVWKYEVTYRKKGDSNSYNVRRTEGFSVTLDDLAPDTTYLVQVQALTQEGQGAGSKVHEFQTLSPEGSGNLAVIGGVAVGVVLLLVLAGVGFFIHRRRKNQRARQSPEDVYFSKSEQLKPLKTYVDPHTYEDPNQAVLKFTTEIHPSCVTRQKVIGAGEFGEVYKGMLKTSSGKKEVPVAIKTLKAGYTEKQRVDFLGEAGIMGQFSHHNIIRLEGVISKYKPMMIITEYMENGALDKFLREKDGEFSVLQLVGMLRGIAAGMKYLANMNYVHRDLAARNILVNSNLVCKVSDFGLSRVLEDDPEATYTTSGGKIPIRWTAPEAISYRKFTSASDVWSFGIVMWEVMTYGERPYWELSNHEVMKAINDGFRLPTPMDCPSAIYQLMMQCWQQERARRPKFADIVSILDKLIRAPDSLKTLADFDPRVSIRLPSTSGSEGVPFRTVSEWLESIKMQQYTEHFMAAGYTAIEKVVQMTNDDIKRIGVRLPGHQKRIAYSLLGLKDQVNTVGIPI
The target is the same in assay [7]. Particulars: at 10 µM.
The target of assay [8] is T4, Ephrin type-A receptor 3 (Homo sapiens) (UniProt P29320).
T4 sequence (whole entry): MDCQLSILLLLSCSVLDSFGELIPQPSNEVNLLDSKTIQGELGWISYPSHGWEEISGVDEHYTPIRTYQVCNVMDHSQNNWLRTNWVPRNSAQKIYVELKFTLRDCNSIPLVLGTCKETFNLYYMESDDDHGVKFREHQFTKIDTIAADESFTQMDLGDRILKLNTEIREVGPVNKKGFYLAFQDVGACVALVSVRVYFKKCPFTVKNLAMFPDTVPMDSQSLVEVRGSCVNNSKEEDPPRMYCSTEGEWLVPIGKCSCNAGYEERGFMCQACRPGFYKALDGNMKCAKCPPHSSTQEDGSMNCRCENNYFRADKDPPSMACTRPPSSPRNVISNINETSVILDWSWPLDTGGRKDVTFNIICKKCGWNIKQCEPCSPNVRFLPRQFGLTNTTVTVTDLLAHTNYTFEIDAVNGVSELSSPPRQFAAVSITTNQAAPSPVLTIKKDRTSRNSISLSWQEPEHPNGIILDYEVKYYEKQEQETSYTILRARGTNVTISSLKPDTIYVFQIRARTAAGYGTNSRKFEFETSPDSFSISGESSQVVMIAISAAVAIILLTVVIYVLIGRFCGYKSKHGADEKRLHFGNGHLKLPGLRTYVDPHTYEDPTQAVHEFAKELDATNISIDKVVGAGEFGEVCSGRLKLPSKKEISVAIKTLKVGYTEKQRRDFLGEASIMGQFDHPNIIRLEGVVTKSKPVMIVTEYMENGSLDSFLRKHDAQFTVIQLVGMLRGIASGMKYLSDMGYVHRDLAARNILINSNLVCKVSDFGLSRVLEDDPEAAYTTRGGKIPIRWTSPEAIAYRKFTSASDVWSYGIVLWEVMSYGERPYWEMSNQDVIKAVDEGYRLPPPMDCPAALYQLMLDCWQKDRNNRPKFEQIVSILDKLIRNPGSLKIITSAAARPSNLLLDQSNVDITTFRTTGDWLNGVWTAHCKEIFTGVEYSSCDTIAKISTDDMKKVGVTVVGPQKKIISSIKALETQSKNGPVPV
The conditions noted are these: at 1 µM.

Assay [9] deals with T4, Ephrin type-A receptor 3 (Homo sapiens). Particulars: at 10 µM.
Assay [10] has as its target Ephrin type-A receptor 4 (Homo sapiens) (UniProt P54764). Particulars: at 1 µM.
The target is the same in assay [11]. The conditions noted are these: at 10 µM.
In assay [12] the target is Ephrin type-A receptor 5 (Homo sapiens) (UniProt P54756). The conditions noted are these: at 1 µM.
Sequence of Ephrin type-A receptor 5 (Homo sapiens) (P54756 whole entry): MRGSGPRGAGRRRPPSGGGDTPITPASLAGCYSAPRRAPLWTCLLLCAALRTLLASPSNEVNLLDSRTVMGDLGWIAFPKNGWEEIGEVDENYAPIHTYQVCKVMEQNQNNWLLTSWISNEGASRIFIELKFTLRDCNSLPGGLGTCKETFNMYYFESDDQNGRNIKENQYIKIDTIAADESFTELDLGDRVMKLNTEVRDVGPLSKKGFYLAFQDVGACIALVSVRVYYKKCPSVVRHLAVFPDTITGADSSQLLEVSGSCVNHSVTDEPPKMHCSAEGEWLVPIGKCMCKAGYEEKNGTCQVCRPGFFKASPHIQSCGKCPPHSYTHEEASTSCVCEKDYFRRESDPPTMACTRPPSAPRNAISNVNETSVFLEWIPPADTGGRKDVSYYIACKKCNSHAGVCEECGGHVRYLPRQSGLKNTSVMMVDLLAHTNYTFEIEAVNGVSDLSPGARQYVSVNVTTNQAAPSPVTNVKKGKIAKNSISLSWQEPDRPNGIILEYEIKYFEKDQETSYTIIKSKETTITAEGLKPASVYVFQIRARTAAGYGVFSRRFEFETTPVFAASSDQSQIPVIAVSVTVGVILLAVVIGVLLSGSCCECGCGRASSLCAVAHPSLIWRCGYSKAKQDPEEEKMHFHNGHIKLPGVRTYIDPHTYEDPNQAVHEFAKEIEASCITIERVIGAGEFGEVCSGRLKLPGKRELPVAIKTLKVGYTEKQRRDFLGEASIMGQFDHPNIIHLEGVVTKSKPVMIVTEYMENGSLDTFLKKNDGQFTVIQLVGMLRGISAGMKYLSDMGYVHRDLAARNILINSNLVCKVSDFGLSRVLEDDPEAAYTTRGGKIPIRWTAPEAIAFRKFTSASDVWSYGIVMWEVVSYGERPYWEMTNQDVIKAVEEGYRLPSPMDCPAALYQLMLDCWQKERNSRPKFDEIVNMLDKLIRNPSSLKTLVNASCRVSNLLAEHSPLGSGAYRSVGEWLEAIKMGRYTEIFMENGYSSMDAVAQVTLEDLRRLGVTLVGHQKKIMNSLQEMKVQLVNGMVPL
The target is the same in assay [13]. The conditions noted are these: at 10 µM.
Assay [14] has as its target Ephrin type-A receptor 7 (Homo sapiens) (UniProt Q15375). The conditions noted are these: at 1 µM.
Assay [15] shares this target. The conditions noted are these: at 10 µM.
For assay [16], the target named is T5, Ephrin type-A receptor 8 (Homo sapiens) (UniProt P29322).
T5 sequence (whole entry): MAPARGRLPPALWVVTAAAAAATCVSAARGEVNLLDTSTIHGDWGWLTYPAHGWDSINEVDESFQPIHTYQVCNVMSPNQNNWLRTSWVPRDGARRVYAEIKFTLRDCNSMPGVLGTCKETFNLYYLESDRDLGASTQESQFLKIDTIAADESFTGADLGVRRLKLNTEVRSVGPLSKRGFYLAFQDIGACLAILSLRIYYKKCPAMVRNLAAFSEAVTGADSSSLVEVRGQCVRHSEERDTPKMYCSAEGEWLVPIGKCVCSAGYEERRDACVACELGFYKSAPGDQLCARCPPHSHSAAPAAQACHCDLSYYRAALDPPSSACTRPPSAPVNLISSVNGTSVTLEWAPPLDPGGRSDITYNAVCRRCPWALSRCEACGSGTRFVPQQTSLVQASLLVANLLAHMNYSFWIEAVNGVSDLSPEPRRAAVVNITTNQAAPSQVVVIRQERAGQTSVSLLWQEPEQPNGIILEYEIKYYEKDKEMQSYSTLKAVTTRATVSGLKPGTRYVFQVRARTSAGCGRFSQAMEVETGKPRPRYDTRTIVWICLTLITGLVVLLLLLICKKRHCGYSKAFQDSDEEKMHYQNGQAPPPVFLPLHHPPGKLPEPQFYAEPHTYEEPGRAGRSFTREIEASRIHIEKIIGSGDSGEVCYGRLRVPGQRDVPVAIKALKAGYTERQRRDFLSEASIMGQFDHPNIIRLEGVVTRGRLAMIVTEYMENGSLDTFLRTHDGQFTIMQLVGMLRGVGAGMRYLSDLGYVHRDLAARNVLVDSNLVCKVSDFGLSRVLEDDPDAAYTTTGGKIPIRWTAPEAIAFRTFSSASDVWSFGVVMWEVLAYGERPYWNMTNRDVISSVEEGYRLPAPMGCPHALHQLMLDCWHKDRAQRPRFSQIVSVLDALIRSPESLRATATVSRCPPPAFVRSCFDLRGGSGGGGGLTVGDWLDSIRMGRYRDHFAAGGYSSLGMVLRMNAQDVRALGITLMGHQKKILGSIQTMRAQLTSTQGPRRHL
The conditions noted are these: at 1 µM.

In assay [17] the target is T5, Ephrin type-A receptor 8 (Homo sapiens). The conditions noted are these: at 10 µM.
Assay [18] deals with T6, Ephrin type-B receptor 1 (Homo sapiens) (UniProt P54762).
T6 sequence (whole entry): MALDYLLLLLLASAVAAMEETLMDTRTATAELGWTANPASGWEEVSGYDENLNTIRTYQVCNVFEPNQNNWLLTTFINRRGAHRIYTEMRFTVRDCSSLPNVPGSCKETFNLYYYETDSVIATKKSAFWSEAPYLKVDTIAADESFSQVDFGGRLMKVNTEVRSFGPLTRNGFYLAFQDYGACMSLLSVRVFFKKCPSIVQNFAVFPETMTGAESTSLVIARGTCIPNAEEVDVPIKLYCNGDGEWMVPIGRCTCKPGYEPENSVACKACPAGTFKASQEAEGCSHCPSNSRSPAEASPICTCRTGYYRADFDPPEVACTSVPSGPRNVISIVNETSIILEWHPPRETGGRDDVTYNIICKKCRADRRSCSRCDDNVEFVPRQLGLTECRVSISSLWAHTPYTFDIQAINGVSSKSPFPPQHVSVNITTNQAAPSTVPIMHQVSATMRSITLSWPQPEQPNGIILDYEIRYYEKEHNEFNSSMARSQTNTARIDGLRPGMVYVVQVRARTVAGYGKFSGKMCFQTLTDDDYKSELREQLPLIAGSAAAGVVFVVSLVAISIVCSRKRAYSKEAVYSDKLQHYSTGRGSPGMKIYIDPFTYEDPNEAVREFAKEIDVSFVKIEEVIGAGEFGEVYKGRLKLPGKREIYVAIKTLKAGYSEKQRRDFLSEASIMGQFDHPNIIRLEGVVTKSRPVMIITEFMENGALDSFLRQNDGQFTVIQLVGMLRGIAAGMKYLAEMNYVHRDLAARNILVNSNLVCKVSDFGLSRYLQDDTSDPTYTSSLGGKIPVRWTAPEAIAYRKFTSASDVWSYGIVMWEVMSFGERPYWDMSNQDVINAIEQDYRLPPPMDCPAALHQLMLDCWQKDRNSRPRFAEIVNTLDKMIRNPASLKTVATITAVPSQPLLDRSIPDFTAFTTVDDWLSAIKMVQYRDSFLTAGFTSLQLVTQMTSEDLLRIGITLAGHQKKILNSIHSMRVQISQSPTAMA
The conditions noted are these: at 1 µM.

Sequence of Ephrin type-A receptor 4 (Homo sapiens) (P54764 whole entry): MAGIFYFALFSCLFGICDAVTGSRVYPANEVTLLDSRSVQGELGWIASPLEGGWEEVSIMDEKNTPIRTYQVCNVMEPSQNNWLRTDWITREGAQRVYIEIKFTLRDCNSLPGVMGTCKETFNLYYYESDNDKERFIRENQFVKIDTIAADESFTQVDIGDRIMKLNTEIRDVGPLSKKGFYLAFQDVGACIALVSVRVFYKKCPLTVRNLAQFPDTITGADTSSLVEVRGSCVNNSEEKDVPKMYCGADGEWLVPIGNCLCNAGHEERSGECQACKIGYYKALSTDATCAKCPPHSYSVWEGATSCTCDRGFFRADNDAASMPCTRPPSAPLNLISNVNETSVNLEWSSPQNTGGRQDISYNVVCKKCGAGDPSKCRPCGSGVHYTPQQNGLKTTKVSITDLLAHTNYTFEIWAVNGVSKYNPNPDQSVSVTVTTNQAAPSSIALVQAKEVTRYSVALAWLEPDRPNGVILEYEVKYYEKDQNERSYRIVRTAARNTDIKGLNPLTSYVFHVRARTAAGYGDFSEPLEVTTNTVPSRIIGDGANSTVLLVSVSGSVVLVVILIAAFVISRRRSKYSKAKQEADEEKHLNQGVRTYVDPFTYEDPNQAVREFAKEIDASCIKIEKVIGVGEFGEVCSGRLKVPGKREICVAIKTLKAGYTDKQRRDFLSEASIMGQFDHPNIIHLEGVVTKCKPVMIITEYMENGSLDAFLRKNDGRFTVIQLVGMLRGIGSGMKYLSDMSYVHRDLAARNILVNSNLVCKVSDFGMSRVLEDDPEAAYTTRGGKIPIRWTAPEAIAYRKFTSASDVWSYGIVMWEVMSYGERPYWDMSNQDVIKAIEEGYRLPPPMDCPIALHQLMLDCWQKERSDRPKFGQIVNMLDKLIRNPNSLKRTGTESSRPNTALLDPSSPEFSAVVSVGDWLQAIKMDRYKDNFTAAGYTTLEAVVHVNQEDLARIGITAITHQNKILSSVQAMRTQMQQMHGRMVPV
Sequence of Ephrin type-A receptor 7 (Homo sapiens) (Q15375 28-998 limits assumed): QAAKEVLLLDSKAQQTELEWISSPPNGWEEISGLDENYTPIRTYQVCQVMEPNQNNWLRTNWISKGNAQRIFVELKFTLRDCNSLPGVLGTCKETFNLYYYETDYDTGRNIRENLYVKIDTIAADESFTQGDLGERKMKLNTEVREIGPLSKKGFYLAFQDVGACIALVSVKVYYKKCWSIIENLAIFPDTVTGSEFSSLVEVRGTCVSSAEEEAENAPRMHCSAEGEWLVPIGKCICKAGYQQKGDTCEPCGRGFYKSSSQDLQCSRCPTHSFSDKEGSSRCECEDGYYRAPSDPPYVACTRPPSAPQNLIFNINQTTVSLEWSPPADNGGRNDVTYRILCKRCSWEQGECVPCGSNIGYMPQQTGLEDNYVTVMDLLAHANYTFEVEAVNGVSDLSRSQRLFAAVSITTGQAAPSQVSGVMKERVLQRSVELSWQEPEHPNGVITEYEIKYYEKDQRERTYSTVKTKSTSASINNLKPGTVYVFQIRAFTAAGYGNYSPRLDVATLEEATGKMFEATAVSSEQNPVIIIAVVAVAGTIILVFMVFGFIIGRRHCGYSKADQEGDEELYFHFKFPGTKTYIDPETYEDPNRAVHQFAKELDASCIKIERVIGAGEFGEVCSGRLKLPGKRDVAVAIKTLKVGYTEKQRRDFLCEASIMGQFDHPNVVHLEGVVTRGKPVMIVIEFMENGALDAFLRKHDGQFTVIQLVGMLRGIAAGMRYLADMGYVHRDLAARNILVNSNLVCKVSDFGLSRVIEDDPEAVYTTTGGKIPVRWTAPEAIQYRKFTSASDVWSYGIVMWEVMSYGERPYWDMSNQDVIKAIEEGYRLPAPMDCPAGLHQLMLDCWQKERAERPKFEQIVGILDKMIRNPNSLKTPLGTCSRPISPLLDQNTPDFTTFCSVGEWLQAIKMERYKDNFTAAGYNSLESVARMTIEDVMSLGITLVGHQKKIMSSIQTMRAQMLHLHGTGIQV

As a reminder, the residual activity is the signal under treatment as a percentage of the control signal. In the case of `O=C1NC(=O)c2c1c1c3ccccc3[nH]c1c1[nH]c3cc(Br)ccc3c21`, the residual activity in assay [1] came out at 4%; in assay [2] it was 100%; in [3] it was 75%; in assay [4], 96%; in [5], 86%; in assay [6], 98%. In addition, the residual activity in assay [7] stood at 114%; in assay [8], 93%; in assay [9] it was 86%; in assay [10] it was 104%; in assay [11], 92%; in assay [12], 111%. In addition, the residual activity is 91% in assay [13]; 99% in assay [14]; 93% in [15]; 95% in assay [16]; 88% in assay [17]; 106% in assay [18].
As for `O=C(O)c1ccc2c3c1cccc3c(=O)n1c3ccccc3nc21`, the residual activity was 13% in [1]; 54% in assay [2]; 11% in assay [3]; 103% in assay [4]; 89% in assay [5]; 88% in assay [6]. Besides, the residual activity in [7] turned out to be 102%; in assay [8], 103%; in [9], 91%; in assay [10], 106%; in assay [11], 104%; in assay [12], 102%. The residual activity in [13] was 100%; in assay [14] it was 104%; in assay [15] it was 88%; in assay [16], 103%; in assay [17] it was 93%; in assay [18] it was 107%.
